# Data as given in PubChem BioAssay (NCI).
# Compounds without any hit were thinned out: in the full panel of roughly 83,000, 20% have a hit.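 Values shown are percent growth following 48 h exposure of cells in 96-well plates to a single concentration of compound; below 10 was considered active.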 The source made the active and inactive calls.
# System: HL-60(TB) leukemia
# Assay: NCI-60 one-dose screen, 48 h (100 = growth as untreated, 0 = no growth, -100 = all killed)
# Settings: 10 µM unless noted
row,Structure (SMILES),growth
1,O=[N+]([O-])c1cccc(C(c2ccccc2)c2ccccc2)c1,88.9% (inactive)
2,O=C(O)c1cc([N+](=O)[O-])ccc1Cl,104% (inactive)
3,Cn1c2ccccc2c2c3c(c4c5ccccc5[nH]c4c21)C(=O)N(N)C3=O,81.8% (inactive)
4,COc1ccc(-n2c(C)cc(-c3ccccc3)c2C)cc1,23.2% (inactive)
5,COc1cc(C2CC(c3cccc(Nc4ccncc4)c3)=NN2C(C)=O)cc(OC)c1OC (configuration not stated),94.6% (inactive)
6,COc1ccc(CCO)cc1,64.3% (inactive)
7,CN(C)C(=O)c1ccc(SC(=S)NCc2ccccc2)cc1,-32% [100 µM] (active)
8,CC(C)(C)c1ccc(O)c(Br)c1,156% (inactive)
9,N=C(N)c1ccc(-c2ccc(-c3ccc(-c4cccs4)s3)s2)cc1,100% (inactive)
10,CCSc1nc2ccccc2o1,97.5% (inactive)
11,NC1CCN(c2nc(Nc3cccc(C(F)(F)F)c3)c3c(=O)[nH]ccc3n2)CC1,-61.2% (active)
12,O=C(N=Nc1c(Cl)c(O)c2ccccc2c1O)C(=O)Nc1cccc(C(F)(F)F)c1,6.33% (active)
13,O=C1/C(=C/c2ccc(O)cc2)Oc2ccc(Cl)cc21,81% (inactive)
14,O=C(Nc1cccc([N+](=O)[O-])c1)c1cccc(C(=O)Nc2cccc([N+](=O)[O-])c2)c1,81% (inactive)
15,Cc1c2ccccc2nc2c1ccc1cccnc12,85.8% (inactive)
16,C#CCn1cnc2cnc(Nc3cccc(NC(=O)CCl)c3)nc21,-7.95% [6.25 µM] (active)
17,COCCCNc1nc(NC(=O)c2cc(Br)cc(C(F)(F)F)c2)cc(-c2cccnc2)n1,94.6% (inactive)
